# Assay results published in the supplement of paper PMC8728848.
# Many of the other results were omitted from the sample, so the strongest signals are more common in it than they were.
# B1: Gal 8 (Homo sapiens) (protein)
# chain: MLSLNNLQNIIYNPVIPYVGTIPDQLDPGTLIVICGHVPSDADRFQVDLQNGSSVKPRADVAFHFNPRFKRAGCIVCNTLINEKWGREEITYDTPFKREKSFEIVIMVLKDKFQVAVNGKHTLLYGHRIGPEKIDTLGIYGKVNIHSIGFSFSSDLQSTQASSLELTEISRENVPKSGTPQLQTVSPSWDLQGHGSETFCSVLWTRVFLEIAFCRPIGLTVASFQSLPFAARLNTPMGPGRTVVVKGEVNANAKSFNVDLLAGKSKDIALHLNPRLNIKAFVRNSFLQESWGEEERNITSFPFSPGMYFEMIIYCDVREFKVAVNGVHSLEYKHRFKELSSIDTLEINGDIHLLEVRSW
# Key:
# Assay in all cases: glycan array binding signal (z-score within array); higher = stronger binding
# Settings in all cases: glycan notation: IUPAC condensed, linker removed
# [1] = target: Fuc(a1-2)Gal(b1-3)GalNAc(a1-3)[Fuc(a1-2)]Gal(b1-4)Glc
# Method in brief: (§1)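 Glycan array binding is given as a within-array Z-score, which can be read as non-binding when negative. The arrays, 3228 of them, came from the Consortium for Functional Glycomics database and were retained only where the protein sequence was available. Z-scores were averaged across arrays of the same protein sequence at different concentrations or buffers and across linkers.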
# [2] = target: Fuc(a1-2)Gal(b1-3)GlcNAc(b1-3)[Gal(b1-4)GlcNAc(b1-6)]Gal(b1-4)Glc
# Method in brief: as §1
# [3] = target: Fuc(a1-2)[Gal(a1-3)]Gal(b1-4)Glc
# Method in brief: as §1
# [4] = target: Fuc(a1-2)[Gal(a1-3)]Gal(b1-4)GlcNAc(b1-2)Man(a1-3)[Fuc(a1-2)[Gal(a1-3)]Gal(b1-4)GlcNAc(b1-2)Man(a1-6)]Man(b1-4)GlcNAc(b1-4)GlcNAc
# Method in brief: as §1
# [5] = target: Fuc(a1-2)[GalNAc(a1-3)]Gal(b1-4)GlcNAc(b1-2)Man(a1-3)[Fuc(a1-2)[GalNAc(a1-3)]Gal(b1-4)GlcNAc(b1-2)Man(a1-6)]Man(b1-4)GlcNAc(b1-4)GlcNAc
# Method in brief: as §1
# [6] = target: Fuc(a1-2)[GalNAc(a1-4)]Gal(b1-4)GlcNAc
# Method in brief: as §1
# [7] = target: Fuc(a1-3)[Gal(b1-4)]GlcNAc(b1-4)Gal(b1-4)[Fuc(a1-3)]GlcNAc(b1-4)Gal(b1-4)[Fuc(a1-3)]GlcNAc
# Method in brief: as §1
# [8] = target: Gal(a1-3)GalNAc
# Method in brief: as §1
# [9] = target: Gal(b1-3)[Fuc(a1-4)]GlcNAc(b1-3)Gal(b1-4)[Fuc(a1-3)]GlcNAc
# Method in brief: as §1
# [10] = target: Gal(b1-3)[Fuc(a1-4)]GlcNAc(b1-6)GalNAc
# Method in brief: as §1
# [11] = target: Gal(b1-3)[Neu5Ac(b2-6)]GalNAc
# Method in brief: as §1
# [12] = target: Gal(b1-4)GlcNAc(b1-3)Gal(b1-4)GlcNAc(b1-2)Man(a1-3)[Gal(b1-4)GlcNAc(b1-3)Gal(b1-4)GlcNAc(b1-2)Man(a1-6)]Man(b1-4)GlcNAc(b1-4)[Fuc(a1-6)]GlcNAc
# Method in brief: as §1
# [13] = target: Gal(b1-4)GlcNAc(b1-3)Gal(b1-4)GlcNAc(b1-2)[Gal(b1-4)GlcNAc(b1-3)Gal(b1-4)GlcNAc(b1-6)]Man(a1-6)[Gal(b1-4)GlcNAc(b1-3)Gal(b1-4)GlcNAc(b1-2)Man(a1-3)]Man(b1-4)GlcNAc(b1-4)[Fuc(a1-6)]GlcNAc
# Method in brief: as §1
# [14] = target: Gal(b1-4)GlcNAc(b1-3)Gal(b1-4)GlcNAc(b1-3)Gal(b1-4)GlcNAc(b1-2)[Gal(b1-4)GlcNAc(b1-3)Gal(b1-4)GlcNAc(b1-3)Gal(b1-4)GlcNAc(b1-6)]Man(a1-6)[Gal(b1-4)GlcNAc(b1-3)Gal(b1-4)GlcNAc(b1-3)Gal(b1-4)GlcNAc(b1-2)Man(a1-3)]Man(b1-4)GlcNAc(b1-4)[Fuc(a1-6)]GlcNAc
# Method in brief: as §1
# [15] = target: Gal(b1-4)GlcNAc(b1-3)Gal(b1-4)GlcNAc(b1-3)Gal(b1-4)GlcNAc(b1-3)Gal(b1-4)GlcNAc(b1-2)Man(a1-3)[Gal(b1-4)GlcNAc(b1-3)Gal(b1-4)GlcNAc(b1-3)Gal(b1-4)GlcNAc(b1-3)Gal(b1-4)GlcNAc(b1-2)Man(a1-6)]Man(b1-4)GlcNAc(b1-4)[Fuc(a1-6)]GlcNAc
# Method in brief: as §1
# [16] = target: Gal(b1-4)GlcNAc(b1-3)Gal(b1-4)GlcNAc(b1-3)Gal(b1-4)GlcNAc(b1-3)Gal(b1-4)GlcNAc(b1-2)[Gal(b1-4)GlcNAc(b1-3)Gal(b1-4)GlcNAc(b1-3)Gal(b1-4)GlcNAc(b1-3)Gal(b1-4)GlcNAc(b1-6)]Man(a1-6)[Gal(b1-4)GlcNAc(b1-3)Gal(b1-4)GlcNAc(b1-3)Gal(b1-4)GlcNAc(b1-3)Gal(b1-4)GlcNAc(b1-2)Man(a1-3)]Man(b1-4)GlcNAc(b1-4)[Fuc(a1-6)]GlcNAc
# Method in brief: as §1
# [17] = target: Gal(b1-4)GlcNAc(b1-3)Gal(b1-4)GlcNAc(b1-3)Gal(b1-4)GlcNAc(b1-3)Gal(b1-4)GlcNAc(b1-3)Gal(b1-4)GlcNAc(b1-2)[Gal(b1-4)GlcNAc(b1-3)Gal(b1-4)GlcNAc(b1-3)Gal(b1-4)GlcNAc(b1-3)Gal(b1-4)GlcNAc(b1-3)Gal(b1-4)GlcNAc(b1-6)]Man(a1-6)[Gal(b1-4)GlcNAc(b1-3)Gal(b1-4)GlcNAc(b1-3)Gal(b1-4)GlcNAc(b1-3)Gal(b1-4)GlcNAc(b1-3)Gal(b1-4)GlcNAc(b1-2)Man(a1-3)]Man(b1-4)GlcNAc(b1-4)[Fuc(a1-6)]GlcNAc
# Method in brief: as §1
# [18] = target: Gal(b1-4)GlcNAc(b1-3)Gal(b1-4)GlcNAc(b1-3)Gal(b1-4)GlcNAc(b1-3)Gal(b1-4)GlcNAc(b1-3)Gal(b1-4)GlcNAc(b1-3)Gal(b1-4)GlcNAc(b1-2)Man(a1-3)[Gal(b1-4)GlcNAc(b1-3)Gal(b1-4)GlcNAc(b1-3)Gal(b1-4)GlcNAc(b1-3)Gal(b1-4)GlcNAc(b1-3)Gal(b1-4)GlcNAc(b1-3)Gal(b1-4)GlcNAc(b1-2)Man(a1-6)]Man(b1-4)GlcNAc(b1-4)GlcNAc
# Method in brief: as §1
# [19] = target: Gal(b1-4)GlcNAc(b1-6)[Gal(b1-3)]GalNAc
# Method in brief: as §1
# [20] = target: GalNAc(a1-3)GalNAc(b1-3)Gal(a1-4)Gal(b1-4)Glc
# Method in brief: as §1
binder,measurement,setting,value
B1,glycan array binding signal (z-score),[1],0.572
same,glycan array binding signal (z-score),[2],0.003
same,glycan array binding signal (z-score),[3],4.4
same,glycan array binding signal (z-score),[4],4.31
same,glycan array binding signal (z-score),[5],5.81
same,glycan array binding signal (z-score),[6],-0.357
same,glycan array binding signal (z-score),[7],-0.35
same,glycan array binding signal (z-score),[8],-0.387
same,glycan array binding signal (z-score),[9],-0.39
same,glycan array binding signal (z-score),[10],-0.355
same,glycan array binding signal (z-score),[11],-0.387
same,glycan array binding signal (z-score),[12],3.06
same,glycan array binding signal (z-score),[13],6.42
same,glycan array binding signal (z-score),[14],6.12
same,glycan array binding signal (z-score),[15],3.61
same,glycan array binding signal (z-score),[16],5.79
same,glycan array binding signal (z-score),[17],5.3
same,glycan array binding signal (z-score),[18],5.33
same,glycan array binding signal (z-score),[19],-0.305
same,glycan array binding signal (z-score),[20],0.169
